# Measured values: PubChem BioAssay
# “And” between values parts separate entries of the source, which are not always exact repeats. Equal values may be shown once. For part of these data: Entries with a potency or affinity are not part of this list. The source made the active and inactive calls.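 How the source made its calls, unless noted: active means thallium flux through the channel raised or lowered by more than 3 SD from vehicle-only wells, actives on both sides; inactive means the rest.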
# How the values were obtained:
# [1] = liver-stage malaria parasite growth inhibition, primary screen, cell-based, HepG2, luciferase luminescence, HepG2 viability (AID 624349; in the data active means parasite load remaining mostly below about 12%, no sharp cut-off; inactive means mostly above about 10%;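 further: 100% = mean of DMSO negative control wells on the same plate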); details: P. berghei liver stage in HepG2, luciferase luminescence, concentration not given here; parasite load remaining: stronger effect = lower value; viability: measured here: HepG2 viability without parasites
# [2] = Cy5 fluorescence interference with SSB-bound oligo, artefact control for HCV NS3 helicase inhibitor project, biochemical, NIH Clinical Collection, E. coli SSB (AID 743268; call rule not given here)
# [3] = viability rescue of complex I mutant cybrids, primary screen, cell-based, galactose medium, ATP luminescence (AID 1645843;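 active means z-score of at least 1.8 in each of two replicates, scored against plate mean and spread of sample wells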;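 further: positive z means more ATP and so rescue of galactose-driven cybrid death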); details: complex I mutant cybrid cells, 72 h, stronger effect = higher value
# F380Y/beta1 = test: modulators of BK channel variants, profiling panel, selectivity assay, cell-based, U2OS BacMam, thallium flux, beta subunits (AID 1259406); details: at 30 µM;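 further: initial slope of Thallos dye fluorescence rise after thallium is added; log ratio against the mean of 0.3% DMSO vehicle wells on the same plate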
# F380Y/beta4 = test: as above; details: at 30 µM
# R275C = test: as above; details: at 30 µM
# R275C/beta1 = test: as above; details: at 30 µM
# R275C/beta2Delta = test: as above; details: at 30 µM
# R275C/beta4 = test: as above; details: at 30 µM
# R275C/Slo1WT/beta2 = test: as above; details: at 30 µM
# [4] = hESC survival regulators, cell-based (AID 493140; call rule not given here;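 further: cells exposed to compounds for four days before counting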); details: human embryonic stem cell survival screen; stronger effect = higher value
# [5] = polyglutamine-triggered caspase-3 activation inhibitors, cell-based (AID 1583); details: polyglutamine-induced caspase-3 activation, cell assay; stronger effect = higher value;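 tested at 10 µM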
# [6] = suppressors of polyQ aggregation in yeast, 75Q-TubU reporter (AID 1593); details: Yeast 75Q polyglutamine aggregation reporter
# [7] = rescue of polyQ-huntingtin neuronal dysfunction in worms, whole organism, C. elegans mechanosensory neurons, N-terminal huntingtin (AID 1599); details: touch response, stronger effect = higher value
# [8] = inhibitors of mitochondrial cytochrome c release, biochemical, purified mitochondria (AID 1603); details: stronger effect = lower value;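 further: mouse liver mitochondria challenged with calcium chloride; signal normalized to the plate average as 100%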
# [9] = inhibitors of polyQ protein aggregation (AID 1604); details: polyglutamine-induced protein aggregation inhibition assay; stronger effect = higher value; tested at 2.5 µM
# [10] = enhancers of glutamate uptake in motor neurons, MN-1 cell line (AID 1612); details: MN-1 motor neuron cells, stronger effect = higher value;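 further: tested at 1 µM final; 0% = mean of DMSO vehicle wells on each plate; positive means more glutamate uptake than control and negative means less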
# [11] = suppressors of polyglutamine aggregation in yeast, 75Q-TubH (AID 1616); details: S. cerevisiae 75Q-TubH polyglutamine aggregation suppression; stronger effect = higher value
# [12] = tested on: Hepatitis C virus NS3 helicase; test: HCV NS3 helicase inhibitors, primary screen, biochemical, fluorescence polarization, LOPAC1280 library (AID 687035; in the data active means inhibition above about 37%); details: Purified HCV NS3 helicase, Cy5-dT15 ssDNA binding fluorescence polarization; stronger effect = higher value; concentration not given here
# [13] = modulation of C. elegans fzo-1 (AID 1259413; call rule not given here;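 further: fzo-1 mutant C. elegans worms in liquid wells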); details: C. elegans fzo-1 modulator screen, mean read-out; stronger effect = higher value
smiles,measurement,setting,value
C[C@@H]1C[C@H]2[C@@H]3CCC4=CC(=O)C=C[C@]4(C)[C@@]3(F)[C@@H](O)C[C@]2(C)[C@@]1(O)C(=O)CO,parasite load remaining,[1],76.8% (inactive) and 55.7% (inactive)
same,viability,[1],86.4% and 108%
same,fluorescence ratio,[2],1.05 (inactive)
same,z-score,[3],0.135 (inactive) and 0.555 (inactive)
same,log fold change Tl+ flux,F380Y/beta1,0.0534 (inactive)
same,log fold change Tl+ flux,F380Y/beta4,-0.000275 (inactive)
same,log fold change Tl+ flux,R275C,0.0247 (inactive)
same,log fold change Tl+ flux,R275C/beta1,0.0605 (inactive)
same,log fold change Tl+ flux,R275C/beta2Delta,0.000117 (inactive)
same,log fold change Tl+ flux,R275C/beta4,0.0627 (inactive)
same,log fold change Tl+ flux,R275C/Slo1WT/beta2,0.0456 (inactive)
C#C[C@]1(O)CC[C@H]2[C@@H]3CCC4=CC(=O)CC[C@@H]4[C@H]3CC[C@@]21CC,survival,[4],3.67 (inactive)
same,parasite load remaining,[1],51.8% (inactive) and 75.6% (inactive) and 14.7% (inactive)
same,viability,[1],93.6% and 73.1% and 73.5%
same,fluorescence ratio,[2],1.02 (inactive)
same,z-score,[3],0.335 (inactive)
same,log fold change Tl+ flux,F380Y/beta1,0.149 (active)
same,log fold change Tl+ flux,F380Y/beta4,-0.00261 (inactive)
same,log fold change Tl+ flux,R275C,-0.0255 (inactive)
same,log fold change Tl+ flux,R275C/beta1,0.00999 (inactive)
same,log fold change Tl+ flux,R275C/beta2Delta,-0.0278 (inactive)
same,log fold change Tl+ flux,R275C/beta4,-0.0556 (inactive)
same,log fold change Tl+ flux,R275C/Slo1WT/beta2,-0.0344 (inactive)
COc1ccc2c(c1)c(CC(=O)O)c(C)n2C(=O)c1ccc(Cl)cc1,inhibition,[5],24.4%
same,score,[6],-1.46
same,rescue above control,[7],-5.76
same,cytochrome c release ratio,[8],0.82
same,inhibition of aggregation,[9],-6.06%
same,glutamate uptake change,[10],7.33%
same,aggregation suppression score,[11],0.0101
same,survival,[4],13.2 (inactive)
same,inhibition,[12],-5% (inactive)
same,fluorescence ratio,[2],1.02 (inactive)
same,mean signal,[13],244 (inactive)
same,log fold change Tl+ flux,R275C,0.074 (inactive)
same,log fold change Tl+ flux,R275C/beta1,0.196 (active)
same,log fold change Tl+ flux,R275C/beta2Delta,0.128 (active)
Nc1nc2ccc(OC(F)(F)F)cc2s1,survival,[4],22.5 (inactive)
same,inhibition,[12],-3% (inactive)
same,fluorescence ratio,[2],0.95 (inactive)
same,mean signal,[13],260 (inactive)
CC(=O)O[C@]1(C(C)=O)CC[C@H]2[C@@H]3C=C(C)C4=CC(=O)CC[C@]4(C)[C@H]3CC[C@@]21C,survival,[4],3.08 (inactive)
same,parasite load remaining,[1],111% (inactive) and 60.7% (inactive) and 27.2% (inactive)
same,viability,[1],93.3% and 69.6% and 81%
same,fluorescence ratio,[2],1.01 (inactive)
same,z-score,[3],0.025 (inactive)
same,log fold change Tl+ flux,F380Y/beta1,0.018 (inactive)
same,log fold change Tl+ flux,F380Y/beta4,-0.0433 (inactive)
same,log fold change Tl+ flux,R275C,-0.0376 (inactive)
same,log fold change Tl+ flux,R275C/beta1,0.00523 (inactive)
same,log fold change Tl+ flux,R275C/beta2Delta,-0.00852 (inactive)
same,log fold change Tl+ flux,R275C/beta4,-0.0116 (inactive)
same,log fold change Tl+ flux,R275C/Slo1WT/beta2,0.0254 (inactive)
CCn1cc(C(=O)O)c(=O)c2cc(F)c(N3CCNCC3)cc21,inhibition,[5],-2.25%
same,score,[6],0.92
same,rescue above control,[7],3.5
same,cytochrome c release ratio,[8],0.95
same,inhibition of aggregation,[9],52.4%
same,glutamate uptake change,[10],-6.97%
same,aggregation suppression score,[11],1.19
same,survival,[4],20.2 (inactive)
same,mean signal,[13],207 (inactive)
same,z-score,[3],0.67 (inactive)
